About 670 (0.34%) of roughly 200,000 compounds were called active. Cut-off read from the data, not from the text of the source: active = activation above about 22%; inactive = the rest. The list comes from a sample in which actives are over-represented; it also holds similar structures and randomly drawn compounds.
The compounds below were run against Peroxisome proliferator-activated receptor gamma (Homo sapiens) (UniProt P37231) (assay: compounds enhancing SRC-2 coactivator binding to PPARgamma – biochemical, HTS, primary screen (AID 1032;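 note: 0% = vehicle and 100% = reference agonist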)). Settings: PPARgamma LBD-SRC-2 recruitment, at 8 µM, stronger effect = higher value.
Peroxisome proliferator-activated receptor gamma (Homo sapiens), sequence (P37231 whole entry, looked up, the tested form may be a part): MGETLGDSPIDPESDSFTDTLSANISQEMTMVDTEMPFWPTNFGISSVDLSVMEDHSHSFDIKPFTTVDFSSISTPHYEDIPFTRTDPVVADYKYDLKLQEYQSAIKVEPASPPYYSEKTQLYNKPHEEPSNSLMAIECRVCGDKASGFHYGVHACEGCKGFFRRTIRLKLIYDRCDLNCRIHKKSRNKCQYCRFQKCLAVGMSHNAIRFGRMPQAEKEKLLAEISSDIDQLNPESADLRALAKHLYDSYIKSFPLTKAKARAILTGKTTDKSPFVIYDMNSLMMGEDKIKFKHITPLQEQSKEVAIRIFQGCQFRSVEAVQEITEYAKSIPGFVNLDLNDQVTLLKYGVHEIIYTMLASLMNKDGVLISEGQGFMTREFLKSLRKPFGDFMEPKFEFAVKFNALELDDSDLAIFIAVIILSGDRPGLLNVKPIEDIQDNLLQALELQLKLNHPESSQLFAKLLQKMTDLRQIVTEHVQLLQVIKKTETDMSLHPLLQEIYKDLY

SMILES | activation
CC1=NNC(=O)C1CCC(=O)N/N=C\c1ccc(Cl)c(Cl)c1 (stereo unspecified) | 6.93% (inactive)
O=C(NC(=S)Nc1cc(C(F)(F)F)ccc1N1CCOCC1)c1ccc(-c2cccc(Cl)c2)o1 | 2.85% (inactive)
O=C(N/N=C/c1ccc2c(c1)OCO2)C(=O)N1CCCC1 | -5.72% (inactive)
O=C(CSc1ccsc1[N+](=O)[O-])N1CCCCC1 | 22% (active)
Cc1ccccc1-c1n[nH]c(=S)n1C | 7.57% (inactive)
COc1ccc(CSc2nc(N3CCOCC3)c3c(c2C#N)CC(C)(C)OC3)cc1 | -5.06% (inactive)
O=C(Cn1cc(C(=O)c2cccs2)c2ccccc21)NCc1cccs1 | -4.53% (inactive)
COc1ccc(NC(=O)CN(C)CC(=O)Nc2cccc(C(F)(F)F)c2)cc1 | -2.86% (inactive)
CCC(C)(C)NC(=O)c1cc([N+](=O)[O-])ccc1N1CCCCC1 | 0.23% (inactive)
CS(=O)(=O)N1CCc2cc(C(=O)Nc3ccccc3)ccc21 | -4.48% (inactive)
CCN(CC)N=Nc1cccc(NC(C)=O)c1 | 6.74% (inactive)
COC(=O)c1[nH]c2ccc(Br)cc2c1NC(=O)Oc1ccccc1 | 30% (active)
Cc1n[nH]c(=O)nc1N/N=C/c1cccs1 | 3.35% (inactive)
Cc1nc(-c2ccccc2)sc1-c1nc(-c2ccccc2)ncc1S(=O)(=O)c1ccccc1 | 30% (active)
Cc1nc2ccccc2cc1OCc1ccc(F)cc1 | 4.89% (inactive)
COc1ccc(OC)c(C(=O)CSc2nnc(-c3cccs3)o2)c1 | 10.1% (inactive)
O=C(Nc1ccncc1)c1ccccc1[N+](=O)[O-] | -0.46% (inactive)
C=C(C)C1CC=C(C)/C(=N/NC(=O)CCCNc2cccc(C)c2)C1 (stereo unspecified) | 3.8% (inactive)
O=C1CN(C(=O)CN2C(=O)NC3(CCCCC3)C2=O)c2ccccc2N1 | -3.02% (inactive)
CCn1c(=O)cc(SCC(=O)NCCC2=CCCCC2)c2ccccc21 | 16.9% (inactive)
Cc1ccc2nc(-c3cccc(Br)c3)cc(C(=O)Nn3cnnc3)c2c1 | -0.43% (inactive)
CC(C)(C)C(=O)NC(NC(=S)Nc1ccc(S(N)(=O)=O)cc1)C(Cl)(Cl)Cl (stereo unspecified) | -5.23% (inactive)
CN(C)c1ccnc(Oc2ccc(F)cc2)c1C#N | 7.04% (inactive)
N#Cc1c(N)nc2c(c1N)CC(C(F)(F)F)O2 (stereo unspecified) | 2.19% (inactive)
Cc1cccc2cc(CN(Cc3ccc4c(c3)OCO4)Cc3nnnn3C3CCCC3)c(=O)[nH]c12 | 27.4% (active)
Cc1ccc(S(=O)(=O)NC(C(=O)N2CCOCCOCCOCCOCC2)c2ccccc2)cc1 (stereo unspecified) | 6.3% (inactive)
